# Bioassay records from PubChem.
# EWS-Fli inh: blocks EWS/Fli oncoprotein-driven transcription; A673 NR0B1-luciferase reporter, viability-normalised; inhibition, % at 12.6 µM; 350,000 tested, 0.67% active; AID 651661;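 active means mean inhibition of at least 50% after viability correction, with every replicate also passing that limit; inconclusive means mean reaches 50% but only one of two replicates passes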;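 further: firefly luciferase signal divided by Alamar Blue viability fluorescence both relative to DMSO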
# PAX8 reporter: PAX8 transcriptional activity inhibition; RMG-I TPO-luciferase reporter, SteadyGlo, 24 h; inhibition, % at 12.6 µM; 360,000 tested, 1.2% active;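 active means mean replicate inhibition at least 60% with every replicate also reaching 60%; inconclusive means only one of the two criteria is met; inactive means mean below 60% and not all replicates reaching 60%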;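 further: luciferase light reporting Pax8 driven TPO promoter activity; plate controls were median of neutral control wells for no effect and mitoxantrone controls for full effect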
# F508del corr: CFTR F508del correction in bronchial cells; AID 720511; 350,000 tested, 0.36% active; CFBE cells, YFP halide quenching; stimulated with forskolin plus potentiator P3; % fluorescence drop versus neutral controls; activity (quench increase), % at 7.58 µM;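 active means mean added fluorescence quench of at least 8% versus neutral control, with both replicates also reaching 8%; inconclusive means only one of the mean or replicate conditions met; inactive means mean below 8% and not both replicates reaching 8%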;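 further: cells transiently co-express mutant CFTR-F508del with the halide-sensitive YFP; corrector assay measuring rescue of mutant channel to the surface after 24 h compound exposure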
# LGR2 inh: blocks bursicon-induced cAMP signaling via Drosophila LGR2; 380,000 tested, 0.35% active; HEK293 LGR2, CRE-luciferase, bursicon-stimulated, 4 h; inhibition, % at 9.99 µM; AID 720647;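 active means drop in luminescence signal, shown as inhibition above about 50% in the replicate tests, limit read from the data, passing the limit was not always enough; inconclusive means probably only some replicates passing the limit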;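 further: agonist challenge used bursicon conditioned medium at about half maximal strength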
# An asterisk follows results filed as active; ? = inconclusive; . = not tested or not shown. Compounds with a hit are over-represented: about 1.8% of the library has one in this group of screens.
SMILES,EWS-Fli inh,PAX8 reporter,F508del corr,LGR2 inh
COc1cc(C(=O)/C=C/c2cccnc2)c([N+](=O)[O-])cc1OC,37.8,94.1*,-1.2,63.7*
CC(C)OC(=O)Nc1ccc2c(c1)N(C(=O)CCN1CCOCC1)c1ccccc1CC2,-2.7,-9.2,1.7,-3.8
CCN1/C(=C/c2sc(-c3ccccc3C)c[n+]2C)Sc2ccccc21,65.4*,98.1*,-5.4,29.0
COc1ccc(Br)cc1/C=C/C(=O)c1ccc(NC(C)=O)cc1,?,104.9*,-6.1,94.8*
Cn1c(CCN2CCN(c3ccccn3)CC2)nc2cc(NC(=O)COc3ccc(Cl)cc3)ccc21,.,66.8*,1.4,12.3
CCC(=O)N1C[C@H](C)[C@@H](OC)CN(C)C(=O)c2ccc(NC(=O)Nc3ccc(Cl)cc3)cc2OC[C@@H]1C,53.3*,.,2.7,-0.4
CCCCCc1ccc(OCCCC[n+]2ccc(C)cc2)c(CCCCC)c1,32.7,73.8*,?,54.3*
CC1=C(C(=O)Nc2cccc(F)c2)C(c2ccsc2)C2=C(CC(C)(C)CC2=O)N1 (configuration not stated),54.1*,-10.3,.,1.9
COc1ccc2c3c(n(C)c2c1)[C@@H](CO)N(Cc1ccccc1)CC31CCN(S(C)(=O)=O)CC1,17.2,.,-1.9,-14.1
CC(=O)c1ccc(NC(=O)CSc2nc3[nH]c(=O)cc(O)c3s2)cc1,3.6,-4.2,0.1,-0.3
Cc1cc(C(=O)N/N=C/c2ccc([N+](=O)[O-])cc2)c2ccccc2n1,51.4*,21.2,14.1*,14.6
CN(Cc1nccn1C)C(=O)c1cc(COc2ccc3ncccc3c2)on1,-2.2,-6.7,-4.5,.
CC(=O)Oc1ccc(C(=O)[C@H]2[C@H]3C(=O)N(c4ccc(C)cc4)C(=O)[C@H]3[C@@H]3C=CC=NN32)cc1,-41.9,29.8,-0.2,-19.5
Cc1ccc(/C=C2\Sc3ccccc3C2=O)s1,.,-53.6,.,.
C[C@@H]1CN([C@H](C)CO)C(=O)Cc2cc(NC(=O)Nc3ccc(F)cc3)ccc2O[C@H]1CN(C)Cc1ccc(Cl)c(Cl)c1,5.1,108.8*,2.6,19.5
CCS(=O)(=O)N1CC(=O)N2[C@H](CO)[C@@H](c3ccc(-c4ccccc4F)cc3)[C@@H]2C1,-1.6,10.7,-4.4,-2.8
CC(C)NC(=O)N(C)C[C@@H]1OCCCC[C@@H](C)Oc2ccc(NC(=O)Nc3ccc(C(F)(F)F)cc3)cc2C(=O)N([C@@H](C)CO)C[C@@H]1C,-4.9,2.6,1.9,15.0
Cc1ccc(-n2c(=S)sc3c(=O)n(-c4ccc(F)cc4)c(SCC(=O)O)nc32)cc1C,-26.3,10.8,-0.2,4.6
CCN(C(=O)CSc1nc2ccccc2c(=O)n1-c1ccc(C)cc1)C1CCS(=O)(=O)C1 (configuration not stated),0.7,2.8,1.3,-20.8
CC(=O)Nc1ccc2c(c1)C(=O)N(C)[C@H]1CC[C@@H](CC(=O)N3CCc4ccccc4C3)O[C@H]1CO2,2.2,15.4,2.2,-13.1
COc1ccc(-c2cc3ccc(F)cc3cn2)cc1,2.4,-123.1,-0.5,62.8*
COc1ccc(CN(C)C[C@H]2OCCCC[C@@H](C)Oc3ccc(NC(=O)Nc4ccc(C(F)(F)F)cc4)cc3C(=O)N([C@@H](C)CO)C[C@@H]2C)cc1,65.9*,30.0,-1.3,.
O=C(C[C@@H]1C[C@H]2c3cc(NC(=O)C4CCC4)ccc3O[C@H]2[C@H](CO)O1)NCCc1ccccc1,7.6,13.1,2.4,6.1
Cc1nc(-c2cccc(NC(=O)c3ccco3)c2)cs1,.,-37.9,0.4,-6.3
C[C@H]1CCCCO[C@H](CN(C)Cc2ccc(C(F)(F)F)cc2)[C@@H](C)CN([C@@H](C)CO)C(=O)c2cc(NC(=O)Nc3ccc(F)cc3)ccc2O1,11.9,95.5*,-0.4,-44.3
SMILES,EWS-Fli inh,PAX8 reporter,F508del corr,LGR2 inh
CSc1nc(N)nc(SCC(=O)CC(=O)OC(C)C)c1C#N,.,-7.4,.,-6.5
Cc1csc(NC(=O)CSc2nc(C(C)C)nc3ccccc23)n1,-5.7,35.0,-0.6,0.0
CCCCCOc1ccc(Br)cc1CSC(=N)N,47.9,55.4,2.2,?
CO[C@@H]1CN(C)C(=O)c2ccc(NC(=O)NC3CCCCC3)cc2OC[C@@H](C)N(CCc2ccccc2)C[C@H]1C,7.4,65.6*,-2.7,24.7
CCOc1ccc2nc3sc(C(=O)N4CCN(C)CC4)c(N)c3cc2c1,.,-152.1,.,.
O=C1CN(S(=O)(=O)Cc2ccccc2)C[C@@H]2[C@@H](c3ccc(C#Cc4cccc(F)c4)cc3)[C@H](CO)N12,.,.,8.1*,14.3
CCCC#Cc1ccc([C@@H]2[C@@H](C#N)N(C(=O)C3CCCCC3)[C@@H]2CO)cc1,13.6,27.3,-3.9,-4.4
FC(F)(F)c1nnc2c(Sc3ccccn3)nc3ccccc3n12,.,114*,.,.
O=C(C[C@@H]1CC[C@@H]2[C@H](COC[C@@H](O)CN2C(=O)Nc2ccc(Cl)c(Cl)c2)O1)NCc1ccc(Cl)c(Cl)c1,7.6,73.8*,-0.7,29.4
CC(C)(C)NC(=O)c1cccc2c1-c1ccccc1C2=O,18.1,-3.4,10.1*,-13.5
COc1ccc(C2=Nn3c(nnc3-c3ccccc3)SC2)cc1OC,.,.,.,-26.1
C[C@@H]1CCCCO[C@@H](CN(C)Cc2ccc(Cl)c(Cl)c2)[C@H](C)CN([C@H](C)CO)C(=O)c2cc(NS(=O)(=O)c3ccc(Cl)cc3)ccc2O1,24.7,101.7*,3.4,6.4
O=c1[nH]c(CN2CCN(c3ccccc3O)CC2)nc2scc(-c3ccccc3Cl)c12,14.9,22.1,3.4,11.7
CC(=NNC(=S)N1CC2CCC(CC2)C1)c1ccccn1,4.6,-16.7,5.5,?
CC(C)CN(C(=O)COC(=O)c1ccc([N+](=O)[O-])s1)c1c(N)n(Cc2ccccc2)c(=O)[nH]c1=O,-2.9,-2.2,-0.8,1.9
COc1ccc(/C(C)=N/NC(=O)c2cccc(S(=O)(=O)N3CCCC3)c2)c(O)c1,-0.7,66.0*,9.8*,31.1
C[C@@H]1CN([C@H](C)CO)C(=O)c2cc(NC(=O)Nc3ccc(F)cc3)ccc2O[C@@H](C)CCCCO[C@@H]1CN(C)Cc1ccc(C(F)(F)F)cc1,6.7,93.4*,-2.4,-0.4
C[C@@H]1CN([C@@H](C)CO)C(=O)Cc2cc(NC(=O)Nc3ccc(F)cc3)ccc2O[C@H]1CN(C)Cc1ccc(C(F)(F)F)cc1,54.0*,.,1.3,23.8
Cn1c(CCN2CCN(c3ccccn3)CC2)nc2cc(NS(=O)(=O)c3ccc(Cl)cc3)ccc21,.,89.9*,-0.8,13.7
COc1ccc(N/N=C(\C#N)C(=N)SCc2ccccc2)cc1,-9.4,9.7,2.9,66.6*
CCCCn1c(N)c(N(CCOC)C(=O)CSCc2ccccc2C)c(=O)[nH]c1=O,2.8,-13.5,1.9,-7.9
CCn1c(C)cc(/C=C2/SC(=S)NC2=O)c1C,78.7*,-4.1,.,1.6
COc1cccc(/C=N/NC(=O)C(=O)N/N=C/c2cccc(OC)c2O)c1O,11.3,6.0,10.4*,14.9
COc1ccc2c(c1)CC/C(=C\Nc1ccc3c(c1)OCO3)C2=O,-98.6,.,1.7,-34.3
